# PubChem BioAssay (NCATS)
# Inconclusive results are not listed. A call without a number means that no potency is given here. Activity calls are given as the source filed them. Calls come from the whole dose curve; as a rule, active = well fitted curve in the direction sought with a large enough effect; inconclusive = small, poorly fitted or top-dose-only effect, or another doubt; inactive = no such curve, though single readings can be large; an effect the other way counts as inactive or inconclusive.
# Key:
# [1] = molecular target: Aldehyde dehydrogenase, mitochondrial (Homo sapiens) (UniProt P05091); experiment: qHTS for Inhibitors of the Aldehyde Dehydrogenase Family (ALDH2) Primary screen (AID 2061308); note: nearly all actives have a fitted effect of over 55% in size
# [2] = molecular target: Retinaldehyde dehydrogenase 3 (Homo sapiens) (UniProt P47895); experiment: qHTS for Inhibitors of the Aldehyde Dehydrogenase Family (ALDH1A3) Primary screen (AID 2061315)
Compound,Potency [1],Potency [2]
CC(=O)c1cc2c(s1)c1cnn(Cc3ccccc3F)c(=O)c1n2C,inactive,inactive
Cc1ccc(NS(=O)(=O)c2cc3c(cc2N(C)C)NC(=O)CC3)cc1C,inactive,inactive
COc1ccc(NC(=O)C2=C(C)NC(Nc3nc4ccccc4o3)=NC2c2ccccc2Br)cc1 (stereo not drawn),inactive,inactive
Cc1ccc(S(=O)(=O)Nc2ccccc2C(=O)Nc2nc(-c3ccccc3)c(C)s2)cc1,inactive,inactive
COc1cccc(-c2nnc3n2N=C(c2ccccc2OC)CS3)c1,inactive,inactive
Cn1nnnc1Sc1ncnc2scc(-c3ccc(C#N)cc3)c12,inactive,inactive
CC(=O)c1ccc(N2CCN(S(=O)(=O)c3ccc4c(c3)oc(=O)n4C)CC2)cc1,inactive,inactive
CN(CC1CCCO1)c1ncnc2ccc(-c3ccc4c(c3)OCO4)cc12 (stereo not drawn),inactive,inactive
NC(=O)c1c(-c2ccccc2)no[n+]1[O-],inactive,inactive
CC(=O)NC(c1cc(F)c2cccnc2c1O)C1CC1 (stereo not drawn),inactive,inactive
Cc1cc(C)nc(NC(=S)N2CCN(Cc3c(F)cccc3Cl)CC2)c1,inactive,inactive
CCCn1c(C)nc2c(NCCN3CCCCC3)nc(C)nc21,inactive,inactive
Cc1ccc(S(=O)(=O)Nc2cc(C(=O)Nc3nc(-c4ccccc4)cs3)ccn2)cc1,inactive,inactive
CN(C(=O)c1cn2c(-c3ccc(C(F)(F)F)cc3)cnc2cn1)c1ccc(C#N)cc1,inactive,inactive
COc1ccccc1-c1nnc2n1N=C(c1ccc(OC(F)F)c(OCC3CC3)c1)CS2,inactive,inactive
Cc1ccc(OCCn2c(CCNC(=O)Cc3ccccc3F)nc3ccccc32)cc1,inactive,inactive
O=C(Nc1nc(-c2ccccc2)cs1)c1ccncc1NS(=O)(=O)c1cccc2cccnc12,inactive,inactive
Cc1ccc(-c2cc(C(=O)Nc3ccc(C#N)cc3)c3ccccc3n2)cc1C,inactive,inactive
NCCCCC(=O)Nc1ccc(Cl)cc1C(=O)c1ccc[nH]1,inactive,inactive
CCOc1ccc(C(=O)Nc2ccc(-c3nc4ccccc4s3)cc2)cc1[N+](=O)[O-],inactive,inactive
Cn1c2cc(Br)sc2c2cnn(Cc3ccccc3F)c(=O)c21,inactive,inactive
CCCn1c(C)nc2c(NCCN(CC)CC)nc(C)nc21,inactive,inactive
Cc1cc(C)nc(NC(=S)N2CCN(c3noc4ccccc34)CC2)c1,inactive,inactive

Compound,Potency [1],Potency [2]
O=S(=O)(c1ccc2ccccc2c1)N1CCN(S(=O)(=O)c2c(F)cccc2F)CC1,inactive,inactive
O=C(O)c1ccc(O)c2ncccc12,inactive,inactive
Cc1cccc(-n2cnc3cc(C(=O)N4CCC(C(F)(F)F)CC4)ccc32)c1,inactive,inactive
Cc1cc(C)nc(NC(=S)N2CCN(c3ncc(C(F)(F)F)cc3Cl)CC2)c1,inactive,inactive
COc1cc(NC(=O)C(OC(=O)CNC(=O)c2ccccc2)c2ccccc2)cc(OC)c1 (stereo not drawn),inactive,inactive
O=C1CCc2cc(S(=O)(=O)Nc3ccc4c(c3)CCC4)ccc2N1,inactive,inactive
COc1ccc(C2Nc3ccccc3C(=O)N2Cc2ccncc2)cc1COc1c(C)cc(NC(C)=O)cc1C (stereo not drawn),inactive,inactive
O=C(Cn1cc(CNC(=O)C2CCCCC2)nn1)Nc1cc(C(F)(F)F)ccc1Cl,inactive,inactive
O=c1c2ccccc2nc2sc(Nc3ccc(F)cc3)nn12,inactive,inactive
Clc1ccccc1-c1ccc2ncnc(NCc3ccc4c(c3)OCO4)c2c1,inactive,inactive
CCCn1c(-c2ccc(F)cc2)nc2c(N3CCN(CCC(=O)OCC)CC3)nc(C)nc21,inactive,inactive
Cc1ccc(CNc2ncnc3ccc(-c4ccoc4C)cc23)o1,inactive,inactive
O=S(=O)(c1ccc(C(F)(F)F)cc1)N1CCN(S(=O)(=O)c2ccc3c(c2)OCCO3)CC1,inactive,inactive
Cc1cccc(-n2cnc3cc(C(=O)NC4CCCCC4)ccc32)c1,inactive,inactive
Cc1ccc2nc(NC3=NC4(CCCC4)C4=C(CCCC4=O)N3)oc2c1,inactive,inactive
O=C(COc1ccc(F)cc1)NCCc1nc2ccccc2[nH]1,inactive,inactive
Cc1cc2c(s1)c1cnn(Cc3cc(F)c(F)c(F)c3F)c(=O)c1n2C,inactive,inactive
CN(C)C(=O)C1CCN(c2nc(-c3ccc(Br)cc3)cs2)CC1,inactive,inactive
O=C(CSc1nnc(-c2cccc([S+](=O)([O-])N3CCCC3)c2)n1-c1ccccc1)Nc1cccc(C(F)(F)F)c1,inactive,inactive
CC1(C)CC2CC(C)(CN2S(=O)(=O)c2ccc(C(=O)Nc3ccc(Cl)cc3)cc2)C1 (stereo not drawn),inactive,inactive
COc1ccc(Cl)cc1C(=O)Nc1nc(-c2ccccc2)cs1,inactive,inactive
O=C(Cc1ccccc1)Nc1ccc(S(=O)(=O)Nc2nccs2)cc1,inactive,inactive
C/C=C/c1ccc2c(c1)[C@@H](C)[C@H](c1ccc(O)cc1)O2,inactive,inactive

Compound,Potency [1],Potency [2]
Cc1ccc(C2N=C(Nc3nc4ccccc4o3)NC3=C2C(=O)CCC3)cc1 (stereo not drawn),inactive,inactive
Cc1cc(NS(=O)(=O)CCNC(=O)Cc2ccc(Cl)c(Cl)c2)no1,inactive,inactive
CCOc1ccccc1-c1nnc2n1N=C(c1ccc(OC)c(OC)c1)CS2,inactive,inactive
c1nc(N2CCNCC2)c2cc(-c3ccc4c(c3)OCO4)ccc2n1,inactive,inactive
Cc1ccc(-c2nnc(N3CCC(C(N)=O)CC3)s2)cc1,inactive,inactive
CC(Nc1nc(-c2ccccc2C(F)(F)F)nc2ccccc12)c1ccc(-c2cccc(C(F)(F)F)c2)cc1 (stereo not drawn),inactive,inactive
CCN(CC)CCCC(C)n1c(-c2ccccc2)nc2c(N(CCOC)CCOC)nc(C)nc21 (stereo not drawn),inactive,inactive
O=C([C@@H](Cc1ccc(O[S+](=O)([O-])c2cccnc2)cc1)N[S+](=O)([O-])c1cccc2cccnc12)N1CCN(c2ccccc2)CC1,inactive,inactive
Cc1ccc(-c2cc(C(=O)Nc3ccccc3)c3ccccc3n2)cc1C,inactive,inactive
Cn1nnnc1Sc1ncnc2scc(-c3ccc(F)cc3)c12,inactive,inactive
O=S(=O)(NC1CCN(S(=O)(=O)c2ccc3c(c2)OCCO3)C1)c1c(F)cccc1F (stereo not drawn),inactive,inactive
O=C(O)C1C2C(=O)N(c3ccccc3)C[C@@]23C=C[C@@H]1O3 (stereo partly drawn),inactive,inactive
CC(C)c1cc(C(C)C)c(S(=O)(=O)Nc2cccc3cccnc23)c(C(C)C)c1,inactive,inactive
CCOc1ccc(CCNC(=O)c2ccc3[nH]ccc3c2)cc1OCC,inactive,inactive
c1nc(NCC2CCCCC2)c2cc(-c3ccc4c(c3)OCO4)ccc2n1,inactive,inactive
CC(=O)O[C@@H]1CC2C(C)(C)C(=O)C=C[C@]2(C)C2CC[C@@]3(C)[C@H](c4ccoc4)OC(=O)[C@H]4O[C@]43[C@@]21C (stereo partly drawn),inactive,inactive
c1cncc(-c2ccc(CNc3nc(N4CCCC4)nc4ccccc34)cc2)c1,inactive,inactive
Cc1ccc(-c2csc(N3CCC(C(N)=O)CC3)n2)cc1,inactive,inactive
CCCCNc1nc(C)nc2c1nc(-c1ccccc1)n2CCN1CCCCC1,inactive,inactive
Fc1cccc(-c2nc3ccccc3s2)c1,inactive,inactive
Cc1cc(N[S+](=O)([O-])c2ccc(NC(=O)Cc3ccc4c(c3)CCCC4)cc2)no1,inactive,inactive
O=C(Nc1nc(-c2ccccc2)cs1)c1ccncc1NS(=O)(=O)c1ccc(-c2ccccc2)cc1,inactive,inactive
Cc1ccc(NC(=O)CSc2nnc(-c3cccc([S+](=O)([O-])N4CCCC4)c3)n2-c2c(C)cccc2C)cc1,inactive,inactive
